D2 antag – HTS Assay for Allosteric Antagonists of the Human D2 Dopamine Receptor: Primary Screen for Antagonists; D(2) dopamine receptor (Homo sapiens), P14416; HEK293 TREx D2 cells, calcium flux, dopamine EC80; inhibition, % at 10 µM; 2% of 340,000 active; AID 485344, 2010; in the data active = inhibition above about 30%; inactive = below that, where a call was filed
Target sequence (P14416 whole entry, looked up): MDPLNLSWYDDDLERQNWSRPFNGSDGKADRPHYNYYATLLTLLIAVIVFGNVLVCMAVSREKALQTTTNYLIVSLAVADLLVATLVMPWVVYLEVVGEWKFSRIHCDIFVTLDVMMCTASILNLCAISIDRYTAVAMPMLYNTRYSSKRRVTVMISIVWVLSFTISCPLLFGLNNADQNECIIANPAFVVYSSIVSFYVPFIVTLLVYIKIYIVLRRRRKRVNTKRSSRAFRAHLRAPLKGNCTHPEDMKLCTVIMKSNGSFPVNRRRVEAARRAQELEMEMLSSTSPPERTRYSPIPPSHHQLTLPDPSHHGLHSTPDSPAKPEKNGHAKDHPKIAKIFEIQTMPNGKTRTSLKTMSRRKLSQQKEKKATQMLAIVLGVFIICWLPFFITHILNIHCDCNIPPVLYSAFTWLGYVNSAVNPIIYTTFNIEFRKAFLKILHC
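Measurement of antagonist activity uses fluorescent calcium dye in inducible HEK293 T-REx D2 cells: 10 s baseline, compound addition with 180 s read, EC80 dopamine addition with a further 180 s read.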
D2 PAM-1 – Beta-Arrestin HTS for Positive Allosteric Modulators of the Human D2 Dopamine Receptor: Potentiators. DiscoveRx D2 beta-arrestin cells, luminescence, 90 min; 100% = 57 uM dopamine signal. potentiation, % (concentration not given with the values). 0.23% of 360,000 active. AID 624464, 2012; in the data active = potentiation above about 50%; inconclusive = mostly about 30% to 49%
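PathHunter D2 cells, attached overnight at 37 deg C, received compound in DMSO plus dopamine at EC20 (50 nM final) for 90 min at 37 deg C. Beta-arrestin recruitment was read as luminescence after 1 h with detection reagent at ambient temperature.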
D2 PAM-2 – HTS Assay for Positive Allosteric Modulators of the Human D2 Dopamine Receptor: Primary Screen for Potentiators; D(2) dopamine receptor (Homo sapiens), P14416; HEK293 T-REx D2, calcium flux, EC20 dopamine potentiation; potentiation, % at 10 µM; 0.34% of 340,000 active;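 active = potentiation over 3 SD above the plate norm, cut at about 30% in these data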
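Potentiation of an EC20 dopamine calcium response is measured in a force-coupled, tetracycline-inducible Hek293 Trex D2 line. Compound-only kinetic reads over 180 s flag agonists before dopamine addition.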
D2 ag-1 – Beta-Arrestin HTS for Positive Allosteric Modulators of the Human D2 Dopamine Receptor: Agonists; DiscoveRx PathHunter D2 beta-arrestin, luminescence, 90 min; 100% = 57 uM dopamine signal; activation, % (concentration not given with the values); 0.084% of 360,000 active; in the data active = activation above about 40%; inconclusive = between about 15% and that limit
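DiscoveRx PathHunter D2 beta-arrestin cells (2,100/well) attached overnight, then compound-stimulated 90 min at 37 C in HBSS/10 mM HEPES/0.1% Tween-20 buffer; beta-galactosidase complementation read by luminescence after 1 h at ambient temperature. Dopamine 57 uM final (EC100) as control.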
D2 ag-2 – HTS Assay for Allosteric Agonists of the Human D2 Dopamine Receptor: Primary Screen for Agonists; D(2) dopamine receptor (Homo sapiens), P14416; HEK293 T-REx D2 cells, calcium flux agonist mode; activation, % at 2 µM; 0.53% of 340,000 active;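 active = activation over 3 SD above normal in the single-dose calcium agonist read, cut at about 30% in these data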
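Tetracycline-induced HEK293 T-REx cells with force-coupled D2 receptor, plated overnight at 30 C, loaded with no-wash calcium dye. After a 10 s baseline, compound was pin-added and calcium flux read kinetically for 180 s; calcium rises flagged agonists.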
Each line names hits and unclear results; the compound was inactive in the other large screens; ! = not active in a repeat. Compounds with a hit are over-represented: about 2.4% of the library has one in this group of screens.

COc1ccccc1CNCC(O)Cn1c2ccccc2c2ccccc21 (stereo not drawn)	D2 antag 42
CCC(=O)N1CCc2cc(S(=O)(=O)CCC(=O)NCc3ccc(C)cc3)ccc21	none
O=C(COC(=O)c1cc(=O)[nH]c(=O)[nH]1)NCc1ccccc1	none
CCOc1ccc(N/C=C/C(=O)c2ccc(OC)cc2)cc1	none
CC1CCN(CCCCOc2ccc(C(C)(C)C)cc2)CC1	D2 antag 33
[O-]/C(=C(\C(=S)Nc1ccccc1F)[n+]1ccccc1)c1ccc(OC(F)F)cc1	none
COc1ccc(-c2cc(C(F)(F)F)n3ncc(C(=O)N(C)Cc4ccccc4)c3n2)cc1	none
CC(=O)c1cccc(NC(=O)CC2SC(N3CCCCC3)=NC2=O)c1 (stereo not drawn)	D2 antag 45
Cc1ccc(S(=O)(=O)N2CCCN(C)c3nc4ccccc4nc32)cc1	none
Cc1cc(C)c(NC(=O)CN(C)S(=O)(=O)c2ccc3c(c2)n(C)c(=O)c(=O)n3C)c(C)c1	D2 PAM-2 75
Cc1ccc(NC(=O)C2CCCN(S(=O)(=O)c3c(C)noc3/C=C/N(C)C)C2)c(C)c1 (stereo not drawn)	none
CCOC(=O)C1(CC2CC2)CCN(Cc2ccc3cccc(F)c3n2)CC1	D2 antag 65
COc1ccc(N2CCN(CCCNC(=O)C3CCCN(S(=O)(=O)c4cnc[nH]4)C3)CC2)cc1 (stereo not drawn)	D2 PAM-2 33.8
Cc1ccc(C(=O)O/N=C/c2c(Cl)n(C)c3ccccc23)cc1	none
CCCOC(=O)c1cccc(NC(=O)c2c(-c3ccccc3Cl)noc2C)c1	none (no result: D2 antag, D2 PAM-1, D2 ag-1)
CC(=O)OCCNc1cc(N2CCN(C)CC2)c2noc3c2c1C(=O)c1ccccc1-3	none
O=C1C(c2ccc(F)cc2)N(CCc2ccc(Cl)cc2)C(=O)CN1C1CCCCCC1 (stereo not drawn)	none (no result: D2 antag, D2 PAM-1, D2 ag-1)
O=C(O)/C=C/C(=O)Nc1cccc2c1-c1ccccc1C2=O	none (no result: D2 antag, D2 PAM-2, D2 ag-2)
C=CCn1c(Sc2ccccc2)nc2c1c(=O)[nH]c(=O)n2C	none
CC(=O)c1c(NCc2ccccc2)nc(=O)n(-c2ccccc2)c1C	D2 antag 39.7
Cc1ccccc1-c1nnc(NC(=O)CSc2nc3ccccc3s2)s1	none
Cc1nc2sc(C(c3ccco3)N3CCN(C(c4ccccc4)c4ccccc4)CC3)c(O)n2n1 (stereo not drawn)	D2 PAM-2 32.5
COc1ccc(-c2noc(CN(C)S(=O)(=O)c3c(C)cc(C)cc3C)n2)cc1OC	none (no result: D2 antag, D2 PAM-1, D2 ag-1)
CCOC(=O)c1cc(S(=O)(=O)NC2CCC(C)CC2)cn1C (stereo not drawn)	D2 PAM-2 99
COc1ccc(-c2cc3ccccc3oc2=O)cc1NC(=O)c1ccc([N+](=O)[O-])o1	D2 PAM-1 101
O=C(NC1=C(Nc2ccc(F)cc2)C(=O)c2ccccc2C1=O)c1ccc(Cl)cc1	D2 PAM-1 70
Cn1cc(S(=O)(=O)N2CCN(c3ccccc3F)CC2)c(=O)n(C)c1=O	D2 antag 32
CC(=NCCc1c(C)[nH]c2ccc(C)cc12)C1=C(O)CC(c2ccccc2)CC1=O (stereo not drawn)	none
COc1ccc(-c2csc(C(O)c3ccccc3)n2)cn1 (stereo not drawn)	none (no result: D2 antag, D2 PAM-2, D2 ag-2)
Cc1ccc(S(=O)(=O)Nc2ccc3c(c2)nc(CCN2CCCCC2)n3C)cc1	none
CC1CCN(c2ccc(NC(=O)C3CCCN3S(=O)(=O)c3ccc(F)cc3)cc2)CC1 (stereo not drawn)	none
OC(CN1CCN(Cc2ccc3c(c2)OCO3)CC1)c1c[nH]c2ccccc12 (stereo not drawn)	none
COc1ccccc1CNC(=O)c1cccc2c1C(=O)N(Cc1cccnc1)C2	D2 PAM-2 31
N#C/C(=C\c1ccc(N2CCCCC2)o1)C(=O)Nc1cccc(Br)c1	D2 ag-2 95
CC1CCN(Cc2cnc(Cl)s2)CC1	none
Cc1nc(-c2cccc(NC(=O)COc3ccc(Cl)cc3)c2)cs1	D2 antag 70
COc1cc(C2c3c(-c4c(C)cc(C)cc4O)n[nH]c3C(=O)N2CCCOC(C)C)cc(OC)c1OC (stereo not drawn)	none (no result: D2 antag, D2 PAM-1, D2 ag-1)
COc1cc(/C=N/NC(=S)Nc2cccc(S(=O)(=O)N(C)C)c2)cc(OC)c1O	D2 PAM-2 40
O=C(c1cc(-c2ccccc2O)on1)N1CCCCC1	none (no result: D2 antag, D2 PAM-1, D2 ag-1)
CON(C)c1nc(Oc2ccc(=O)[nH]n2)nc(N(C)C)n1	D2 PAM-2 45
OCC1(CCOc2ccccc2)CCN(Cc2ccc3cccc(F)c3n2)CC1	none
N#Cc1cccc(NC(=O)COC(=O)CCc2ccc(S(=O)(=O)N3CCOCC3)cc2)c1	D2 antag 34
Cn1cc(C(=O)NC2CCCCCCC2)c(=O)c2cc(S(=O)(=O)N3CCCC3)ccc21	D2 PAM-2 32
CCOc1ccc(C(C)=O)cc1CN1C(=O)c2ccccc2S1(=O)=O	D2 antag 34
CCOC(=O)C1CCN(S(=O)(=O)CCNC(=O)c2ccc(F)cc2)CC1	D2 antag 30
CC(=O)Nc1cc(C(=O)NCc2ccccc2Cl)ccc1Sc1ccc(F)cc1	none (no result: D2 antag, D2 PAM-1, D2 ag-1)
COc1ccc(C(=O)O/N=C(\N)Cc2ccc([N+](=O)[O-])cc2)c(OC)c1	D2 PAM-1 inconclusive, D2 ag-1 42
COc1ccc(C(O)c2ncc(-c3cccc4ccccc34)[nH]2)cc1F (stereo not drawn)	none (no result: D2 antag, D2 PAM-2, D2 ag-2)
COc1ccc(Cc2noc(-c3ccccc3)n2)cc1OC	D2 antag 33
O=C(Nc1cccc(C(F)(F)F)c1)c1cc(-c2ccc3c(c2)OCCO3)on1	none (no result: D2 antag, D2 PAM-1, D2 ag-1)
Cc1ccc(N2C(=O)C3C(C2=O)C(C(=O)c2ccc(Cl)cc2)N2CCCC32)cc1 (stereo not drawn)	D2 antag 33.2
CCc1nc2ccc(C(=O)NCCc3ccccn3)cn2c1N(CC)Cc1cccc(Br)c1	none (no result: D2 antag, D2 PAM-2, D2 ag-2)
Cc1sc2ncn(CC(=O)NCc3ccccn3)c(=O)c2c1S(=O)(=O)N1CCOCC1	D2 PAM-2 48.8
O=C(NCC1CCCO1)C(=Cc1cccc([N+](=O)[O-])c1)C(=O)NCC1CCCO1 (stereo not drawn)	none
COc1cccc(C(=O)O/N=C(\N)Cc2ccc(Cl)cc2)c1	D2 PAM-1 125, D2 ag-1 inconclusive
COc1ccc(Cl)cc1NC(=O)CN(C)C(=O)c1cc2c(s1)CCCC2	D2 antag 46
OC(c1ccccc1)C1CN(Cc2ccccc2)CCC1(O)c1ccccc1 (stereo not drawn)	none
Cc1ccc(Nc2c(-c3ccc(N4CCOCC4)cc3)nc3cccc(C)n23)cc1	none (no result: D2 antag, D2 PAM-1, D2 ag-1)
COC(=O)C1Sc2[nH]c(=O)sc2C2c3ccccc3OC(=O)C12 (stereo not drawn)	none
c1ccc(CNc2nc3ccccc3n3cnnc23)nc1	none
O=C(NCC(c1ccco1)N1CCCC1)c1cc2ccccc2s1 (stereo not drawn)	D2 antag 35
CCc1ccc(S(=O)(=O)Nc2ccc3oc(C)c(C(=O)OCCOC)c3c2)cc1	none (no result: D2 antag, D2 PAM-1, D2 ag-1)
